Screening results from PubChem BioAssay.
In the library only some 2.5% were active in any assay of this set; here they are far more common.
rCAG RNA binder – binders of r(CAG) RNA repeats, primary screen, biochemical, fluorescence. AID 651821, 2012. inhibition, % at 3 µM. r(CAG) RNA repeat, TO-PRO-1 dye displacement fluorescence. actives 1.3% (n = 370,000);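 active = inhibition above the plate cutoff, the mean of all test compounds on that plate plus 3 SD, cut at about 35% in these data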;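 note: higher means more dye released from RNA so lower well fluorescence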
PG9 binder – binders of HIV-1 gp120 antibody PG9, primary screen, biochemical, TR-FRET. inhibition, % at 6.7 µM. AID 624416, 2012. TR-FRET gp120-PG9 antibody binding. actives 0.43% (n = 360,000). HIV-1 gp120 / PG9 antibody interaction; in the data active = inhibition above about 8.5%
Exocytosis inh – LAMP-1 surface exposure blockers, TALL-104 cells – cell-based, flow cytometry, MLPCN library, primary screen. TALL-104 LAMP-1 surface exposure; cells stimulated with thapsigargin and PMA. inhibition, % at 10 µM. actives 0.66% (n = 360,000). AID 651702, 2012;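 active = inhibition above about 55%, limit read from the data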
ABCB6 inh MLPCN – ABCB6 transporter inhibitors, primary screen, K562-ABCB6 cells, flow cytometry, MLPCN library. actives 0.19% (n = 360,000). K562-ABCB6 porphyrin accumulation, 1 h; hits give low values. ATP-binding cassette sub-family B member 6 (Homo sapiens), Q9NP58. fluorescence ratio to DMSO, % at 10 µM;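 active = fluorescence ratio to DMSO below 75%, the collection mean minus 3 SD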;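 note: signal is porphyrin accumulated inside mitochondria; lower ratio means ABCB6 inhibition with less porphyrin fluorescence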
rCAG bind conf – small molecules binding CAG repeat RNA – biochemical, fluorescence, confirmation. shares compounds with rCAG RNA binder. r(CAG) RNA repeat, TO-PRO-1 dye displacement fluorescence. inhibition, % at 3 µM. actives 70% (n = 4,300);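 active = inhibition above a per-plate cutoff, the mean inhibition of sample wells plus 3 SD, cut at about 35% in these data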;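 note: loss of TO-PRO-1 fluorescence as compound displaces dye from 1x1 AA loop RNA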
dCAG dye counter – displacement of TO-PRO-1 from CAG DNA duplex, counter-screen for rCAG RNA repeat binder project, biochemical, fluorescence, TO-PRO-1 dye, d(CAG) DNA oligo; shares compounds with rCAG RNA binder; d(CAG) DNA oligo TO-PRO-1 dye displacement; inhibition, % at 3 µM; actives 94% (n = 4,300); AID 652068, 2013;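 active = inhibition above its plate's cutoff, the mean test-well inhibition plus 3 SD, cut at about 4.8% in these data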;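 note: hits displace the dye from DNA and so lower well fluorescence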
DNA CAG DR – inhibitors of DNA CAG/GTC TO-PRO-1 complex, dose response, counter-screen for rCAG RNA repeat binder project, biochemical, fluorescence, TO-PRO-1 dye | shares compounds with rCAG RNA binder | DNA CAG/GTC duplex TO-PRO-1 dye displacement fluorescence | IC50, µM | actives 20% (n = 250); in the data active = IC50 below about 10 µM
Hits are given with their value; 0 = inactive; - = no result shown.

SMILES | rCAG RNA binder | PG9 binder | Exocytosis inh | ABCB6 inh MLPCN | rCAG bind conf | dCAG dye counter | others
Cc1cccc(-n2c(O)c(C=Nc3ccccc3-c3n[nH]c(=S)[nH]c3=O)c3ccccc3c2=O)n1 | 46 | 0 | 0 | 0 | 44 | 13
COc1cccc(NC(=O)Nc2nc(SC)ns2)c1 | 44 | 0 | 0 | 0 | 0 | 9.4
O=C(O)c1ccccc1C(=O)c1cccc2ccccc12 | 0 | 0 | 0 | 0 | - | -
CCOc1ccc(C(=O)N[C@H](C(=O)Nc2ccc(S(=O)(=O)Nc3nccs3)cc2)C(C)C)cc1 | 47.3 | 0 | 0 | 0 | 45.9 | 15.1
C=CCn1c(SCc2ccc(Br)cc2F)nc2cc(C(=O)O)ccc2c1=O | 56.7 | 0 | 0 | 0 | 60.5 | 21.9
O=C(O)C1CCN(C(=O)c2ccccc2N2C(=O)[C@@H]3Cc4c([nH]c5ccccc45)C(c4cccc(Cl)c4)N3C2=O)CC1 (stereo partly specified) | 38 | 0 | 0 | 0 | 47 | 14
CCOC(=O)c1sc(NC(=O)CSc2nnnn2-c2ccccc2)nc1C | 0 | 0 | 0 | 0 | - | -
O=C(O)c1ccc(NNC(=S)Nc2cc(C(F)(F)F)ccc2Cl)cc1 | 39.4 | 0 | 0 | 0 | 0 | 4.7
Cc1ccc(C2c3[nH]c4ccccc4c3C[C@H]3C(=O)N(c4ccccc4C(=O)N4CCC[C@@H]4C(=O)O)C(=O)N23)cc1 (stereo partly specified) | 39 | 0 | 0 | 0 | 57 | 19
CC(=O)c1ccc(NC(=O)NC2CC(=O)N(c3ccc4c(c3)OCCO4)C2)cc1 (stereo unspecified) | 0 | 0 | 0 | 0 | - | -
CCC(NC(=O)Cc1c(C)c2ccc(OC)c(C)c2oc1=O)C(=O)NC(Cc1ccc(Cl)cc1)C(=O)O (stereo unspecified) | 36 | 0 | 0 | 0 | 41 | 8.8
O=S(=O)(Nc1ccccc1O)c1ccc(Cl)nc1 | 0 | 0 | 0 | 0 | - | -
CCOC(=O)C(=O)/C(=C\N(C)C)c1onc(-c2c(F)cccc2Cl)c1C(=O)OC | 0 | 0 | 0 | 0 | - | -
Cc1cc(OCC(=O)NCCc2ccc(Cl)cc2)c2c(C)cc(=O)oc2c1 | 0 | 0 | 0 | 0 | - | -
O=C(Nc1ccc(Br)cc1C(=O)O)c1ccc2c(c1)C(=O)N(Cc1ccccc1)C2=O | 49.0 | 0 | 0 | 0 | 87.1 | 76.6
O=C1N=c2ccccc2=C1c1sc(=S)n(NC(=O)c2ccccc2)c1O | 60.6 | 0 | 0 | 0 | 40.6 | 19.7
COc1ccc(-c2csc(C)n2)cc1OC | 0 | 0 | 0 | 0 | - | -
Cc1ccc(S(=O)(=O)N2[C@@H](c3ccc(C(C)(C)C)cc3)C(C(=O)O)=CC[C@H]2c2cccc(Cl)c2)cc1 | 88 | 0 | 0 | 0 | 75 | 41
Cn1nc(-c2ccc(Cl)cc2)cc1NC(=O)CSCC(=O)O | 0 | 0 | 0 | 0 | - | -
O=CN(c1ccccc1)c1ccc2ccccc2c1 | 0 | 0 | 0 | 0 | - | -
CC1=Nc2ccccc2/C1=C/c1c(N)n2c(S(=O)(=O)CC(C)C)nsc2nc1=O | 78 | 0 | 0 | 0 | 78 | 46
CCCn1nc(NS(=O)(=O)c2cccc3nonc23)c2cc3cc(C)ccc3nc21 | 0 | 0 | 0 | 0 | - | -
Cc1c(Cc2ccccc2)c(=O)oc2c(C)c(OCC(=O)N[C@@H](Cc3ccccc3)C(=O)O)ccc12 | 47 | 0 | 0 | 0 | 70 | 29 | DNA CAG DR=0
COc1cc2cc3c(N)c(C(=O)Nc4sc(C)c(C)c4C#N)sc3nc2cc1OC | 53 | 0 | 0 | 0 | 61 | 31
COC(=O)CSc1nc(N)c(C#N)c(-c2ccc(O)cc2)c1C#N | 0 | 0 | 0 | 0 | - | -
CCCCNC(=O)C1(C)CCN1C(=O)c1ccc(F)cc1Cl (stereo unspecified) | 0 | 0 | 0 | 0 | - | -
